Measured values reported in PubChem BioAssay AID1159580 (chemical genetic matrix, 2015).
Out of some 5,500 compounds screened, about 2,000 (36%) were called active. Inconclusive results (about 18%) are left out. Cut-off read from the data, not from the text of the source: active = normalized growth mostly below about 0.91 (no sharp cut-off); inconclusive = no clear call, values can overlap the other calls; inactive = mostly above about 0.92. This is one part of the list.

Experiment: chemical genetic growth profiling, strain panel (AID 1159580);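 note: tested at 20 µM; growth read once vehicle control cultures reached saturation at 30 °C; 1 = growth at the plate median or of vehicle wells; lower values mean less growth of the strain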
Settings: S. cerevisiae deletion strains, growth OD
[1] = locus YAR019C, strain CDC15, active compounds read low
[2] = locus YBL105C, strain PKC1, active compounds read low
[3] = locus YBR135W, strain CKS1, active compounds read low
[4] = locus YBR136W, strain MEC1, active compounds read low
[5] = locus YBR160W, strain CDC28, active compounds read low
[6] = locus YDL017W, strain CDC7, active compounds read low
[7] = locus YDL028C, strain MPS1, active compounds read low
[8] = locus YDL101C, strain DUN1, active compounds read low
[9] = locus YDL108W, strain KIN28, active compounds read low
[10] = locus YDL132W, strain cdc53, active compounds read low
[11] = locus YDL214C, strain PRR2, active compounds read low
[12] = locus YDR052C, strain DBF4, active compounds read low
[13] = locus YDR054C, strain cdc34, active compounds read low
[14] = locus YDR226W, strain ADK1, active compounds read low
[15] = locus YDR477W, strain SNF1, active compounds read low
[16] = locus YER123W, strain YCK3, active compounds read low
[17] = locus YER133W, strain GLC7, active compounds read low
[18] = locus YFL009W, strain cdc4, active compounds read low
[19] = locus YFL029C, strain CAK1, active compounds read low
[20] = locus YFR003C, strain YPI1, active compounds read low
[21] = locus YFR019W, strain FAB1, active compounds read low
[22] = locus YFR028C, strain CDC14, active compounds read low
[23] = locus YGR040W, strain KSS1, active compounds read low
[24] = locus YGR052W, strain FMP48, active compounds read low
[25] = locus YGR092W, strain DBF2, active compounds read low
[26] = locus YHR079C, strain IRE1, active compounds read low
[27] = locus YHR082C, strain KSP1, active compounds read low
[28] = locus YHR205W, strain SCH9, active compounds read low
[29] = locus YIL147C, strain SLN1, active compounds read low
[30] = locus YJL095W, strain BCK1, active compounds read low
[31] = locus YJL128C, strain PBS2, active compounds read low
[32] = locus YJL157C, strain FAR1, active compounds read low
[33] = locus YJR016C, strain ILV3, active compounds read low
[34] = locus YJR066W, strain TOR1 (second series), active compounds read low
[35] = locus YJR066W, strain TOR1, active compounds read low
[36] = locus YKL048C, strain ELM1, active compounds read low
[37] = locus YKL067W, strain YNK1, active compounds read low
[38] = locus YKL101W, strain HSL1, active compounds read low
[39] = locus YKL193C, strain SDS22, active compounds read low
[40] = locus YKL203C, strain TOR2, active compounds read low
[41] = locus YLR113W, strain HOG1, active compounds read low
[42] = locus YLR133W, strain CKI1, active compounds read low
[43] = locus YLR403W, strain SFP1, active compounds read low
[44] = locus YML070W, strain DAK1, active compounds read low
[45] = locus YMR001C, strain CDC5, active compounds read low
[46] = locus YMR205C, strain PFK2 (second series), active compounds read low
[47] = locus YMR277W, strain FCP1, active compounds read low
[48] = locus YNL006W, strain LST8, active compounds read low
[49] = locus YNL020C, strain ARK1, active compounds read low
[50] = locus YNL161W, strain CBK1, active compounds read low
[51] = locus YNL183C, strain NPR1, active compounds read low
[52] = locus YNL207W, strain RIO2, active compounds read low
[53] = locus YNL222W, strain SSU72, active compounds read low
[54] = locus YNL307C, strain MCK1 (second series), active compounds read low
[55] = locus YOL078W, strain AVO1, active compounds read low
[56] = locus YOL136C, strain PFK27, active compounds read low
[57] = locus YOR061W, strain CKA2, active compounds read low
[58] = locus YOR119C, strain RIO1, active compounds read low
[59] = locus YOR231W, strain MKK1, active compounds read low
[60] = locus YOR329C, strain SCD5, active compounds read low
[61] = locus YPL031C, strain PHO85, active compounds read low
[62] = locus YPL153C, strain RAD53, active compounds read low
[63] = locus YPL204W, strain HRR25, active compounds read low
[64] = locus YPL209C, strain IPL1, active compounds read low
[65] = locus YPL256C, strain CLN2, active compounds read low
[66] = locus YPR025C, strain CCL1, active compounds read low
[67] = locus YPR106W, strain ISR1, active compounds read low
[68] = locus YPR111W, strain DBF20, active compounds read low
[69] = strain NNK1, active compounds read low
[70] = strain TSCII, active compounds read low

Measured: normalized growth

CC(C)(C)c1csc(NC(=O)c2ccc(Cl)cc2Cl)n1
inactive: [1] 0.974 | [2] 0.976 | [3] 0.981 | [4] 0.971 | [5] 0.983 | [6] 0.973 | [7] 0.978 | [8] 0.962 | [9] 0.98 | [10] 0.978 | [11] 0.919 | [12] 0.991 | [13] 0.961 | [14] 0.97 | [15] 0.963 | [16] 0.95 | [17] 0.94 | [18] 0.966 | [19] 0.973 | [20] 0.964 | [21] 0.972 | [22] 0.975 | [23] 0.954 | [24] 0.938 | [25] 0.93 | locus YHR030C, strain SLT2, active compounds read low 0.867 | [26] 0.819 | [27] 0.98 | [28] 0.805 | [29] 0.973 | [30] 0.785 | [31] 0.864 | [32] 0.964 | [33] 0.978 | [34] 0.976 | [35] 0.993 | [36] 0.938 | [37] 0.939 | [38] 0.901 | [39] 0.958 | [40] 1.01 | [42] 0.968 | [43] 0.913 | [44] 0.9 | [45] 0.972 | [46] 0.931 | [47] 0.97 | [48] 0.98 | [49] 0.943 | [50] 0.974 | [51] 0.953 | [52] 0.967 | [53] 0.961 | [54] 0.91 | [55] 0.969 | [56] 0.917 | [57] 0.956 | [58] 1.01 | [59] 0.898 | [60] 0.975 | [61] 0.948 | [62] 0.946 | [63] 0.966 | [64] 0.982 | [66] 0.977 | [67] 0.958 | [68] 0.946 | [69] 0.938 | [70] 0.972
active: [41] 0.716 | [65] 0.843

CC(C)(C)c1csc(NNC(=O)c2ccc(Cl)cc2)n1
active: [41] 0.756 | [65] 0.769
inactive: [1] 0.978 | [2] 0.979 | [3] 0.954 | [4] 0.981 | [5] 0.966 | [6] 0.978 | [7] 0.98 | [8] 0.968 | [9] 0.974 | [10] 0.968 | [11] 0.884 | [12] 0.984 | [13] 0.958 | [14] 0.975 | [15] 0.925 | [16] 0.795 | [17] 0.913 | [18] 0.966 | [19] 0.963 | [20] 0.982 | [21] 0.92 | [22] 0.96 | [23] 0.883 | [24] 0.923 | [25] 0.871 | [26] 0.891 | [27] 0.911 | [28] 0.882 | [29] 0.984 | [30] 0.863 | [31] 0.921 | [32] 0.885 | [33] 0.964 | [34] 0.946 | [35] 0.904 | [36] 0.892 | [37] 0.885 | [38] 0.829 | [39] 0.967 | [40] 0.958 | [42] 0.872 | [43] 0.861 | [44] 0.814 | [45] 0.974 | [46] 0.872 | [47] 0.975 | [48] 0.982 | [49] 0.884 | [50] 0.969 | [51] 0.837 | [52] 0.96 | [53] 0.963 | [54] 0.899 | [55] 0.962 | [56] 0.868 | [57] 0.899 | [58] 0.967 | [59] 0.812 | [60] 0.97 | [61] 0.912 | [62] 0.895 | [63] 0.914 | [64] 0.966 | [66] 0.964 | [67] 0.954 | [68] 0.949 | [69] 0.957 | [70] 0.969
